Experimental data reported in PubChem BioAssay (NCATS).
Results filed as inconclusive are left out. Calls of active or inactive are those of the source. Unless noted, the call rests on the fitted dose curve; in most records, active means well fitted curve in the direction sought with a large enough effect; inconclusive means small, poorly fitted or top-dose-only effect, or another doubt; inactive means no such curve, though single readings can be large; an effect the other way counts as inactive or inconclusive.

Legend:
[1] = qHTS for differential inhibitors of proliferation of Plasmodium falciparum line GB4 (AID 1816);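 further: parasite growth measured after 72 h incubation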
[2] = qHTS for differential inhibitors of proliferation of Plasmodium falciparum line 3D7 (AID 1876); further: potency means the concentration at half of the fitted maximal effect
[3] = qHTS for differential inhibitors of proliferation of Plasmodium falciparum line D10 (AID 1877);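 further: parasites grown with compound for 72 h before DNA staining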
[4] = qHTS for differential inhibitors of proliferation of Plasmodium falciparum line Dd2 (AID 1882);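 further: series mostly up to about 29 µM; compound exposure of 72 h on infected erythrocytes; nearly all actives have a fitted effect of over 65% in size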
From the text: NIH Molecular Libraries Probe Production Network [MLPCN]
NIH National Institute of Allergy and Infectious Diseases [NIAID]
(§1) NIH Chemical Genomics Center [NCGC]
Assay Provider: Xinzhuan Su, NIAID
Plasmodium falciparum is a virulent malarial parasite that kills 1-2 million people worldwide each year. Transmitted by mosquitoes, the sporozoite form of the parasite enters the blood stream to infect hepatocytes, where they become merozoites that infect red blood cells (erythrocytes). Within erythrocytes, merozoites begin a […] cycle of growth and division, after which the parasite is released to infect new red blood cells. Gametocytes, which form within erythrocytes as well, circulate in the bloodstream and are ingested by the mosquito, thereby completing the life cycle. […] Because mature erythrocytes lack DNA, only Plasmodium-derived DNA is detected. […]
The SYBR Green viability assay was adapted from a method described previously (Plouffe et al., 2008). […] The following morning, fluorescence intensity at 485(14) nm excitation and 535(25) nm emission wavelengths was measured on an EnVision (Perkin Elmer) plate reader. Plate reads were normalized relative to the control inhibitor (0.29 uM artemisinin) and vehicle (DMSO) wells present on each plate and then corrected by an algorithm using vehicle-only control plates at the beginning and end of the compound plate stack. […]

[5] = qHTS for differential inhibitors of proliferation of Plasmodium falciparum line HB3 (AID 1886); conditions: Potency: Plasmodium falciparum HB3 proliferation inhibition;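 further: parasites grown with compound for 72 h before SYBR Green readout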; further: potency means the concentration at half of the fitted maximal effect
[6] = qHTS Assay for Modulators of Human Peripheral Myelin Protein 22 (PMP22) Expression/Activity (AID 1967; active means well fitted curve in the direction sought with a large enough effect in the signal ratio; the % refers to the signal ratio)
How it was run: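 Readout is the corrected green/red luminescence ratio after 24 h compound exposure, normalised to untreated cells (0%). Engineered MSC80 mouse Schwann cells express green luciferase from the mouse Pmp22 promoter and red luciferase from EF-alpha as internal control.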

[7] = molecular target: Ferritin light chain (Equus caballus) (UniProt P02791); assay: qHTS Validation Assay for Identification of Novel General Anesthetics (AID 2323); further: series mostly up to about 77 µM
Chain of Ferritin light chain (Equus caballus) (P02791 2-175 limits assumed): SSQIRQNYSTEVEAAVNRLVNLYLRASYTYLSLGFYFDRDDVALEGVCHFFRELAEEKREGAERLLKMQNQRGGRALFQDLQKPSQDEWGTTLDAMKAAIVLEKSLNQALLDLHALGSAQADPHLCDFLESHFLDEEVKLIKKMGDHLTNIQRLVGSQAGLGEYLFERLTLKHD
How it was run: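 Competitive displacement of the profluorescent anesthetic 1-AMA (50% saturated, PBS) from 10 uM apoferritin, 10 min, room temperature. Activity is normalized 380/535 nm fluorescence; concentration-response fitted with a four-parameter Hill equation.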

[8] = molecular target: Lysosomal alpha-glucosidase (Homo sapiens) (UniProt P10253); assay: Confirmation of Inhibitors and Activators of Purified Human alpha-Glucosidase (AID 2115; active means well fitted curve in either direction with a large enough effect)
From the text: as §1
NIH Molecular Libraries Probe Production centers Network [MLPCN]
Assay Submitter (PI): Wei Zheng
Alpha-glucosidase is responsible for hydrolysis of terminal, non-reducing 1,4-linked alpha-D-glucose residues with release of alpha-D-glucose. It is a lysosomal hydrolase that is required for the degradation of a small percentage (1-3%) of cellular glycogen in human. Deficiency of this enzyme results in glycogen-storage disease type II (GSDII), also referred to as Pompe disease, an autosomal recessive disorder. Structurally normal glycogen is accumulated in lysosomes and cytoplasm in affected patients, primarily in muscle tissues. Excessive glycogen storage within lysosomes may interrupt normal functioning of other organelles and leads to cellular injury. In turn, this leads to enlargement and dysfunction of the entire organ involved (eg, cardiomyopathy and muscle weakness). […]
This is a fluorogenic enzyme assay with 4-methylumbelliferyl-alpha-D-[…] as the substrate and human […] as the enzyme preparation. […] 4-methyllumbelliferone, can be excited at 365 nm and emits at 440 nm which can be detected by a standard fluorescence plate reader. […] The AC50 values were determined from concentration-response data modeled with the standard Hill equation. […]
(6) Detect the assay plate in a ViewLux plate reader (PerkinElmer) with Ex=365 nm and Em=440nm. […]

[9] = qHTS for differential inhibitors of proliferation of Plasmodium falciparum line W2 (AID 1883); conditions: Plasmodium falciparum W2 proliferation inhibition;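 further: potency means the concentration at half of the fitted maximal effect; parasites grown with compound for 72 h before lysis and staining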
[10] = molecular target: ATP-dependent DNA helicase Q1 (Homo sapiens) (UniProt P46063); assay: qHTS Validation Assay for Inhibitors of RecQ-Like Dna Helicase 1 (RECQ1) (AID 2353)
Chain of ATP-dependent DNA helicase Q1 (Homo sapiens) (P46063 whole entry, looked up): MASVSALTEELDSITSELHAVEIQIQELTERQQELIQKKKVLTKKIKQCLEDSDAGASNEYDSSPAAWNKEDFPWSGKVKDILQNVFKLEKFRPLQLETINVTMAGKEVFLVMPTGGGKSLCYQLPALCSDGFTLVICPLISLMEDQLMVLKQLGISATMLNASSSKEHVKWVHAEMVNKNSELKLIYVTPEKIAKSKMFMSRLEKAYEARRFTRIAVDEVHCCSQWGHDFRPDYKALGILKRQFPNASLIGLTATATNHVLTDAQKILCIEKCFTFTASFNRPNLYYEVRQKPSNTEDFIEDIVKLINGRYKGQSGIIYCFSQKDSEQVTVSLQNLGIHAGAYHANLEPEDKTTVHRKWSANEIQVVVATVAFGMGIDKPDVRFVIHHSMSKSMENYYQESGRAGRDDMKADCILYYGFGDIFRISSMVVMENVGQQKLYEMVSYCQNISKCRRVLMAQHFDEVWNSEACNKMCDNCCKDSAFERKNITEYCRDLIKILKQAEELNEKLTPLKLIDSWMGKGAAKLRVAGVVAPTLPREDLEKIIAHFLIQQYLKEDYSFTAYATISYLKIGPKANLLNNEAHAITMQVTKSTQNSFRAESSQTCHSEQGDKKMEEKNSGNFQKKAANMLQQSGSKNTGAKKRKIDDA
How it was run: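 50 nM RECQ1T1 preincubated 15 min with compound in Tris pH 8.0 buffer with MgCl2, DTT, Tween-20 and 2.5 ug/ml poly(dI-dC); started with 200 nM TAMRA/BHQ-2 forked duplex and 2 mM ATP. Unwinding read as fluorescence (525/598 nm), two reads 2 h apart.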

Measured: Potency

CC(=O)OCC1=C(C(=O)O)N2C(=O)[C@@H](NC(=O)CSc3ccncc3)[C@H]2SC1
inactive: [1] | [2] | [3] | [4] | [5] | [6] | [7]

CCCCN1C[C@H](O)[C@@H](O)[C@H](O)[C@H]1CO
inactive: [8]

NC(N)=NCc1cccc(I)c1
inactive: [4] | [7] | [10]
active: [2] 8.91 µM | [9] 10 µM | [5] 6.31 µM
